MEKK2mut PB1 HTS: MEK5 binding signal on mutant MEKK2 PB1, primary screen, biochemical, multiplex bead flow cytometry, Alexa488-MEK5. 290,000 tested, 0.35% active. Alexa488-MEK5 binding to MEKK2 mutant. percent response, % at 10 µM. AID 1530, 2009; in the data active = percent response above about 24%, passing the limit was not always enough
Pf gametocyte: late stage P. falciparum gametocyte viability inhibitors, primary screen, ATP luminescence, HTS | P. falciparum stage V gametocytes, 24 h | inhibition, % at 10.9 µM | 150,000 tested, 0.065% active | AID 743093, 2013;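 active = inhibition above the mean plus 3 SD of compounds within the control limits, set per campaign, cut at about 38% in these data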;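 note: 0% = DMSO wells and 100% = medium only without gametocytes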
Arbovirus inh: antivirals against arbovirus infection, primary screen, cell-based, full library, 10K replicate subset; arbovirus infection cell-based antiviral screen; inhibition, % at 10 µM; 200,000 tested, 0.37% active; AID 1251, 2008; in the data active = inhibition above about 30%
MEKK2 WT-MEK5: modulators of MEK5 binding to wildtype MEKK2, primary screen, biochemical, multiplex bead flow cytometry, Alexa488-MEK5; binding response (% of control), % at 10 µM; Mitogen-activated protein kinase kinase kinase 2 (Homo sapiens), Q9Y2U5; Alexa488-MEK5 binding to MEKK2 WT; actives lie on both sides; 290,000 tested, 1.1% active; AID 1531, 2009; in the data active = binding response below about 67% or above about 130%
MEKK3 PB1 HTS: modulators of MEKK3-MEK5 PB1 binding, primary screen, biochemical, wildtype MEKK3, multiplex bead flow cytometry, Alexa488-MEK5. binding response (% of control), % at 10 µM. AID 1529, 2009. bead-based flow cytometry, Alexa488-MEK5 binding to MEKK3; actives lie on both sides; 0 = blocked by unlabeled MEK5, 100 = vehicle. Mitogen-activated protein kinase kinase kinase 3 (Homo sapiens), Q99759. 290,000 tested, 1.4% active;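 active = binding response more than 3 SD above or below the average of its plate-row segment, actives on both sides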;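 note: Alexa488 bead fluorescence after subtracting the streptavidin-only scavenger bead signal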
Target sequence (Q99759 whole entry, looked up): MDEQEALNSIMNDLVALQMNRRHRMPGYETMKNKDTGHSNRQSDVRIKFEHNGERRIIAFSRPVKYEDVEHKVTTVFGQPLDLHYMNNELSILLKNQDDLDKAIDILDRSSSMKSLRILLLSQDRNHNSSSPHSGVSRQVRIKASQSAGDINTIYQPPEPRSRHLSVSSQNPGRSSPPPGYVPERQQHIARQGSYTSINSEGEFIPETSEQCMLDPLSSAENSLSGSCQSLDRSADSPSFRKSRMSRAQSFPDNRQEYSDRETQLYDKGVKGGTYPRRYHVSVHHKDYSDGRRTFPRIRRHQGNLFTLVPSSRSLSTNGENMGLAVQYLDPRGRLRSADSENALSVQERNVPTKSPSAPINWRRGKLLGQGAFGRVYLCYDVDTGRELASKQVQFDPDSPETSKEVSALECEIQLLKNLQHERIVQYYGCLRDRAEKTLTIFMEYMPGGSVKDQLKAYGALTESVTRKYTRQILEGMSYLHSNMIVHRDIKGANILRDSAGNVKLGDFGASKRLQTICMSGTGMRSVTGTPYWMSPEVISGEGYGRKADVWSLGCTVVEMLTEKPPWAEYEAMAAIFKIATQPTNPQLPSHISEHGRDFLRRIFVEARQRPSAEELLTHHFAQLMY
MEKK2wt confirm: modulators of MEK5 binding to wildtype MEKK2, confirmation, biochemical, single concentration, multiplex bead flow cytometry; shares compounds with MEKK3 PB1 HTS; Alexa488-MEK5 binding to MEKK2 WT; actives lie on both sides; binding response (% of control), % at 10 µM; 5,900 tested, 2.4% active; in the data active = binding response below about 16% or above about 210%; inactive = in between
MEKK2mut confirm: mutant MEKK2 PB1-MEK5 binding signal retest – biochemical, single concentration, multiplex bead flow cytometry, confirmation | shares compounds with MEKK3 PB1 HTS | Alexa488-MEK5 binding to MEKK2 mutant | percent response, % at 10 µM | 5,900 tested, 2% active; in the data active = percent response mostly above about 71%, no sharp cut-off; inactive = mostly below about 38%;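 note: higher means compound restores mutant binding toward wildtype level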
MEKK3 confirm: MEKK3 wild-type PB1 binding to MEK5, inhibitors, confirmation, biochemical, bead multiplex flow cytometry, single concentration, wildtype; shares compounds with MEKK3 PB1 HTS; Alexa488-MEK5 binding to MEKK3; stronger effect = lower value; binding response (% of control), % at 10 µM; 5,900 tested, 1.8% active; AID 1894, 2009;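 active = binding response below 72% of control, or above a set upper limit, though filed actives all read lower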;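 note: 100% = DMSO only wells and 0% = binding blocked by excess unlabeled MEK5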
The depositor's hits bear a star; [ ] = another dose, or the depositor's remark. Hits are enriched below; roughly 2.4% of the tested compounds scored in any of these assays.

For Cc1cc(Nc2ccc(Cl)cc2)nc(-c2ccccc2O)n1 the results were MEKK2mut PB1 HTS 28*, MEKK2 WT-MEK5 140*, MEKK3 PB1 HTS 110, MEKK2wt confirm 127, MEKK2mut confirm 9 and MEKK3 confirm 105.
Screening O=C(NCCCN1CCOCC1)c1cc2c([nH]c3ccccc32)c(-c2cccc(Br)c2)n1 returned MEKK2mut PB1 HTS 31*, MEKK2 WT-MEK5 161*, MEKK3 PB1 HTS 112, MEKK2wt confirm 177, MEKK2mut confirm 36 and MEKK3 confirm 110.
COC(=O)C1CCN(Cc2ccc(OCCCN3CCN(c4ccc([N+](=O)[O-])cc4)CC3)cc2)CC1 was read as MEKK2mut PB1 HTS 39, Pf gametocyte -1, Arbovirus inh 0, MEKK2 WT-MEK5 144*, MEKK3 PB1 HTS 105, MEKK2wt confirm 108, MEKK2mut confirm -1 and MEKK3 confirm 86.
C[C@H](N)c1nnc(SCC(N)=O)o1 was read as MEKK2mut PB1 HTS -1, Pf gametocyte 0, MEKK2 WT-MEK5 98 and MEKK3 PB1 HTS 100.
For CC1(C(=O)O)CCC(C(=O)NNC(=O)c2ccccc2Cl)C1(C)C (centres undefined) the results were Pf gametocyte -6.
`O=C(CN1CCCC1)NCC12CC3CC(CC(C3)C1)C2` gave MEKK2mut PB1 HTS -5, Arbovirus inh -4, MEKK2 WT-MEK5 91, MEKK3 PB1 HTS 82*[inhibitor], MEKK2wt confirm 101, MEKK2mut confirm 3 and MEKK3 confirm 103.
For N#C/C(=C/c1ccc(N2CCCCC2)o1)C(=O)Nc1ccc2ccccc2c1 the results were MEKK2mut PB1 HTS 206*, Pf gametocyte 14, Arbovirus inh -7, MEKK2 WT-MEK5 210*, MEKK3 PB1 HTS 148*, MEKK2wt confirm 89, MEKK2mut confirm -30 and MEKK3 confirm 92.
`N=C1CCCN1CC(=O)c1ccc(Br)cc1` gave MEKK2mut PB1 HTS 0, Pf gametocyte 0, Arbovirus inh -12, MEKK2 WT-MEK5 108, MEKK3 PB1 HTS 143*, MEKK2wt confirm 100, MEKK2mut confirm -3 and MEKK3 confirm 102.
COc1ccc(C)cc1Nc1n[n+](C)c(-c2ccc(C(=O)O)cc2)s1 was read as MEKK2mut PB1 HTS 4, MEKK2 WT-MEK5 113 and MEKK3 PB1 HTS 109.
COc1ccc(CO[C@@H]2O[C@H](CO)[C@@H](O)[C@H](O)[C@H]2NC(C)=O)cc1OC was read as MEKK2mut PB1 HTS 14, MEKK2 WT-MEK5 111 and MEKK3 PB1 HTS 110.
O=C(CNC(=O)c1ccc(N2C(=O)c3ccccc3C2=O)cc1)OCC(=O)c1cccc2ccccc12 was read as MEKK2mut PB1 HTS -8, Pf gametocyte 19, Arbovirus inh 0, MEKK2 WT-MEK5 4.0*[inhibitor], MEKK3 PB1 HTS 2.0*[inhibitor], MEKK2wt confirm 100, MEKK2mut confirm -2 and MEKK3 confirm 101.
Screening Cc1ccc(CSc2nnc3ccc(-c4ccncc4)nn23)cc1 returned MEKK2mut PB1 HTS -30, Pf gametocyte 26, Arbovirus inh 9, MEKK2 WT-MEK5 74, MEKK3 PB1 HTS 63*[inhibitor], MEKK2wt confirm 101, MEKK2mut confirm 3 and MEKK3 confirm 97.

Screening results (PubChem)
